# FBW7 activator: human FBW7 E3 ligase activation, primary screen; normalized activity (activation), % at 26.1 µM; AlphaScreen FBW7–phospho-cyclin E peptide binding, activator screen; Q969H0; 0.13% of 650,000 active; AID 1259310; in the data active means normalized activity above about 1.9%;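 further: purified mutant Fbw7 with reduced substrate affinity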
# MITF primary: inhibitors of human MITF. 0.91% of 650,000 active. O75030. inhibition, % at 2.6 µM. AlphaScreen MITF homodimerization, bead proximity signal; in the data active means inhibition above about 50%;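 further: 0% = vehicle wells with protein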
# GPR151 ag: activates the human receptor GPR151. PathHunter beta-arrestin GPR151 cells, luminescence. activation, % at 11.2 µM. 1% of 650,000 active. AID 1508602; in the data active means activation above about 4.9%;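 further: 0% = median of compound wells and 100% = cells with positive control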
# Target sequence (Q8TDV0 whole entry, looked up): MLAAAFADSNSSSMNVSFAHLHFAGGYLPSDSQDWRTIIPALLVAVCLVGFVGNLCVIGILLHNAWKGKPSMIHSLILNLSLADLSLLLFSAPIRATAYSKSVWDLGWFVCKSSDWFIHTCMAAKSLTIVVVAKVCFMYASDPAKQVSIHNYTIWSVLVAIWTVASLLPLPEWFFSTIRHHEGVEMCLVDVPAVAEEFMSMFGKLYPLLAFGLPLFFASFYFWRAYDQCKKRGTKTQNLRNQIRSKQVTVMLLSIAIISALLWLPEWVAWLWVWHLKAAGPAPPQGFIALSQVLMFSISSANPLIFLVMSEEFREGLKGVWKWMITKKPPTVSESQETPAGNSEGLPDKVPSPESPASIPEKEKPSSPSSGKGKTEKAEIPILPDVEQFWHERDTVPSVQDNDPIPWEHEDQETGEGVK
# TEAD-YAP block: TEAD-YAP interaction inhibition | HEK-TIYL cells, TEAD-Gal4/YAP UAS-luciferase luminescence | inhibition, % at 9.12 µM | 1.4% of 640,000 active | AID 1259422; in the data active means inhibition above about 32%;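 further: 0% = median of test compound wells and 100% = reference inhibitor wells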
# MITF confirm: human MITF inhibition, confirmation | 16% of 4,700 active | inhibition, % at 2.6 µM | shares compounds with MITF primary | AID 1259372 | AlphaScreen MITF homodimerization, biotin/His-MITF beads;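 active means inhibition above a cutoff derived from the DMSO control wells, cut at about 28% in these data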;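 further: 0% = MITF dimer wells with DMSO only; inhibitors lower the bead chemiluminescence by keeping MITF from dimerizing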
# AS interf ctr: optically interferes with AlphaScreen signal | shares compounds with MITF primary | LysRS AlphaScreen counterscreen, signal interference, triplicate | inhibition, % at 2.6 µM | 7.6% of 4,700 active;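 active means inhibition above a cutoff derived from the DMSO control wells, cut at about 30% in these data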
# An asterisk follows results filed as active; nt = no result shown. Sampled rows, rich in hits. Any-hit rate of the full collection: about 3.5%.
SMILES,FBW7 activator,MITF primary,GPR151 ag,TEAD-YAP block,MITF confirm,AS interf ctr
O=S(=O)(c1ccc(F)cc1)N1CCN(Cc2c(F)cccc2F)CC1,0,77*,0,9,16,-3
COc1ccc(C)cc1S(=O)(=O)N1CCN(c2ccc(-c3ccncc3)nn2)CC1,0,8,-2,1,nt,nt
CC(=C\c1sc2oc3ccccc3c2[n+]1CCO)/C=C1/Sc2oc3ccccc3c2N1CCO,0,-8,-1,-1,nt,nt
COc1cc(OC)c(OC)cc1CN1CCN(Cc2ccccc2C(F)(F)F)CC1,0,76*,-1,-8,4,8
CCCCOc1ccc(CSCCN=C(N)N)cc1,0,7,0,17,nt,nt
CC1CN(CC(=O)N(C)Cc2cnn(C)c2)Cc2cc(Cl)ccc2O1 (configuration not stated),0,0,2,2,nt,nt
CS(=O)(=O)N1CCN(CC(=O)c2ccco2)CC1,0,57*,2,5,14,12
O=C(NN=C1CCCC1)C(O)(c1ccccc1)c1ccccc1,0,-6,0,-10,nt,nt
CO[C@@H]1COC(=O)[C@H](C)NC(=O)[C@@H](C)COC(=O)CCCC1C (some centres not stated),0,-3,-1,nt,nt,nt
Cc1ccnc(Nc2ccc(NCCNC(=O)c3ccc(F)cc3Cl)nn2)c1,-1,81*,0,4,43*,83*
O=C(c1ccc(F)cc1)N1CCN(Cc2ccc(F)cc2)CC1,0,52*,-2,5,-4,1
Cc1ccc(C2NS(=O)(=O)N=C2N)cc1 (configuration not stated),0,52*,1,5,10,15
CCC(C)NC(=O)c1ccc2nc(NC(=O)c3cc([N+](=O)[O-])cc([N+](=O)[O-])c3)sc2c1 (configuration not stated),0,1,1,9,nt,nt
COc1cc(CN2CCN(Cc3ccc(Br)cc3)CC2)cc2c1OCO2,0,69*,0,-4,3,18
CCN(CC)CCNC(=O)c1nnc(Cc2ccc(F)cc2)o1,1,6,-2,7,nt,nt
COC(=O)c1ccc(-c2ccc(/C=C3/C(=N)N4N=C(c5ccc(C)cc5)SC4=NC3=O)o2)cc1,0,-6,3,-6,nt,nt
CCN1CCc2c(sc(NC(=S)NC(=O)c3c(Br)cnn3C)c2C(N)=O)C1,0,0,0,0,nt,nt
Oc1ccc(N2CCN(CC(O)COCc3ccccc3Cl)CC2)cc1 (configuration not stated),0,56*,0,-3,6,23
CCCCSc1nnc2n(-c3cccc(OC)c3)c(=O)c3c(n12)-c1ccccc1CC31CCCCC1,0,-6,-1,-1,nt,nt
COCCn1c(SCC(=O)/C(C#N)=C(\C)N)nnc1-c1ccc(Cl)cc1,0,-15,0,-10,nt,nt
COc1cc(OC)c(OC)cc1CN1CCN(Cc2c[nH]c3ccccc23)CC1,0,55*,0,14,4,-6
COCCCNCCCOc1ccc(C(C)C)c(C)c1,0,59*,-2,-5,2,18
O=C(CSc1nnc(-c2cccc(Cl)c2)o1)Nc1ccccc1,0,82*,-2,-40,4,15
CNc1cc(Nc2ccccc2)ncn1,0,5,-1,-28,nt,nt
O=C(COc1ccc2ccccc2c1)Nc1cccc(C(=O)Nc2ccccc2C(=O)O)c1,0,-4,1,8,nt,nt
SMILES,FBW7 activator,MITF primary,GPR151 ag,TEAD-YAP block,MITF confirm,AS interf ctr
CCOc1cc(CN2CCN(Cc3ccc([N+](=O)[O-])cc3)CC2)ccc1OC,0,68*,-1,6,-3,2
O=S(=O)(NCC(c1cccs1)S(=O)(=O)c1ccccc1)c1cccs1 (configuration not stated),0,-2,-1,2,nt,nt
CC1(C)C2CC=C(CN3CCN(Cc4ccc5c(c4)OCO5)CC3)C1C2 (configuration not stated),0,64*,0,7,-3,4
C=CCc1cc(C)ccc1OCCCCN1CCOCC1,0,56*,-2,3,15,19
O=C(COc1ccccc1)Nc1nnc(-c2ccccc2Cl)s1,0,-10,-1,-3,nt,nt
Cc1ccccc1C(OCC(O)CNCc1ccccn1)c1ccccc1 (configuration not stated),-1,51*,2,-7,13,33*
CC1CCC(N2CCN(Cc3cccc([N+](=O)[O-])c3)CC2)CC1 (configuration not stated),0,60*,0,-6,2,0
COc1ccc(/C=C/C(=O)C(C)(C)O)cc1,0,58*,2,-7,-4,6
c1cc2c(cc1CN1CCN(c3nc(NC4CC4)c4ncn(C5CCCCC5)c4n3)CC1)OCO2,0,14,0,3,nt,nt
COc1ccc(C(=O)NC(=S)Nc2ccccc2[N+](=O)[O-])cc1,0,-2,1,-35,nt,nt
Cc1cc(C)c(S(=O)(=O)Nc2ccc(Br)cc2)cc1S(=O)(=O)Nc1ccc(Br)cc1,0,18,0,13,nt,nt
CC[n+]1c(I)ccc2cc(OC)ccc21,0,-1,2,-2,nt,nt
